From PubChem BioAssay
Spn PMK inh = S. pneumoniae PMK inhibitors, primary screen, biochemical, mevalonate pathway, pilot trial included; phosphomevalonate kinase (Streptococcus pneumoniae D39); purified PMK, PK/LDH-coupled NADH absorbance 340 nm; inhibition, % at 10 µM; actives 0.49% (n = 65,000); AID 539, 2006;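 active means top-ranked compounds by inhibition in the single 10 µM screen, taking a fixed number of the strongest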;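 further: 0% = full reaction with DMSO carrier and 100% = background rate without enzyme reaction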
DPM-DC inhibit = S. pneumoniae DPM-DC inhibitors, primary screen, biochemical, PK/LDH-coupled NADH fluorescence; diphosphomevalonate decarboxylase (Streptococcus pneumoniae D39); purified DPM-DC; calls only at 10 µM; actives 0.49% (n = 65,000); AID 556, 2006;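 active means the 320 compounds with the highest percent inhibition in the single-dose primary screen, excluding strongly autofluorescent ones, cut at about 32% in these data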;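 further: kinetic rate of NADH fluorescence loss reporting ADP formed by the decarboxylase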
Autofluor 339 = intrinsic fluorescence of library compounds, ex339/em460 – biochemical, MLSMR library, data from DPM-DC assay, artefact control, profiling panel. compound autofluorescence, ex339/em460 nm, NADH buffer; hits give high values; 1 = no-compound wells, NADH background. fluorescence fold increase at 10 µM. actives 5.5% (n = 65,000). AID 709, 2007;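 active means at 10 µM, mean starting fluorescence two-fold or more over control wells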;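 further: signal is the first read of a kinetic run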
Spn MK inh = S. pneumoniae MK inhibitors, primary screen, biochemical, PK/LDH-coupled NADH absorbance; mevalonate kinase [Streptococcus pneumoniae D39]; purified MK, PK/LDH-coupled NADH absorbance 340 nm; inhibition, % at 10 µM; actives 0.48% (n = 65,000);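 active means ranked among the strongest by inhibition in the single 10 µM screen, a fixed top-ranked set picked for dose follow-up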
A340 absorber = compound light absorbance at 340 nm, profiling panel, artefact control, biochemical, MLSMR library, data from PS, PMK, MK assays; compound absorbance at 340 nm, fold over control; fold change at 10 µM; 65,000 tested, under 10 active; AID 708, 2007;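 active means at 10 µM dose, initial 340 nm absorbance at least 2 fold that of control wells; inactive means change under 2 fold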;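 further: initial absorbance extrapolated from kinetic A340 decline of NADH oxidation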
NADH enzymes = inhibitors of PK/LDH coupling enzymes, profiling panel, artefact control, biochemical, MLSMR library | coupled PK/LDH NADH assays, four targets | IC50, µM (highest dose often 10 µM), inactives show at the top dose inhibition | actives 0.02% (n = 65,000) | AID 774, 2007;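 active means single-dose screening hits from any of four coupled enzyme assays that gave an IC50 when retested across doses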;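 further: the DPM-DC format reads NADH fluorescence rather than 340 nm absorbance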
An asterisk follows results filed as active; i = inactive; / = no result given; + = active, no number. Most compounds without a hit are left out; they make up all but 6.3% or so of the library.

SMILES	Spn PMK inh	DPM-DC inhibit	Autofluor 339	Spn MK inh	A340 absorber	NADH enzymes
O=C(Cc1ccc(-n2cccc2)cc1)NCc1cccs1	9	i	1.1	5	1	5%
NC(=O)c1ccccc1N=Cc1ccccn1	10	/	5*	3	1	7%
N#Cc1nc(COc2ccccc2Cl)oc1NCc1ccc(F)cc1	3	i	1.3	3	1	2%
CCc1cc(=O)oc2cc3oc(C)c(C)c3cc12	15	i	1.7	6	0.98	9%
O=S(=O)(c1ccc(S(=O)(=O)N2CCCC2)cc1)N1CCCCCC1	11	i	1	0	1	6%
Cc1c(Cl)cccc1-n1nnnc1-c1cccs1	3	i	1.1	10	0.99	4%
Cc1cc(C)n(-c2nc3ccccc3n3cnnc23)n1	12	i	1.1	11	1.1	8%
CN1CCN(Cc2cc(=O)oc3cc4c(cc23)CCC4)CC1	11	i	1.1	17	0.99	12%
O=C(O)c1cc(-c2cccs2)nc2cc3c(cc12)OCCO3	0	/	2.1*	11	1.1	6%
Cc1[nH]nc2c1C(CCc1ccccc1)C(C#N)=C(N)O2 (stereo not given)	1	i	1.1	10	1	1%
N#Cc1c(N)nc2c(c1-c1ccncc1)CCCCCC2	9	i	2.1*	8	1.1	9%
COc1ccc(C2=NOC3(CC(=O)N(c4ccc(C)cc4)C3=O)C2)c(OC)c1 (stereo not given)	10	i	1.1	6	0.98	5%
CCc1ccc2[nH]c(=O)c(CN(Cc3ccc(OC)cc3)Cc3nnnn3CCOC)cc2c1	0	i	1.4	9	1.1	6%
CCOC(=O)N1CCN(C(=O)c2cc(-c3ccc(OCC)cc3)nc3ccccc23)CC1	11	/	5.2*	0	1.1	6%
CCc1ccc(NC(=O)CCNS(=O)(=O)c2cccc3nonc23)cc1	0	i	1.1	5	1	2%
CCOc1cc(CNc2ccc3[nH]c(=O)[nH]c3c2)ccc1OCC(=O)NC(C)(C)C	3	/	3.8*	10	1.1	7%
Cc1ccc(S(=O)(=O)N2CCN(S(=O)(=O)c3ccc(C)cc3)C3OCCOC32)cc1 (stereo not given)	0	i	1.1	7	1.1	2%
COCCN(C(=O)C1CC1)c1nnc(-c2cccc(C)c2)s1	3	i	1.1	6	0.99	3%
CC1CCCCN1CCNC(=O)c1cc2c(-c3ccccc3F)nn(C)c2s1 (stereo not given)	8	/	2.1*	1	1.1	5%
COc1cccc(N2CCN(C3CC(=O)N(c4ccc(C)c(Cl)c4)C3=O)CC2)c1 (stereo not given)	11	i	1	40*	1	18%
CCC(=O)N[C@@H]1CC(C(C)(C)NC(=O)CC)CC=C1C (stereo not given in full)	9	i	1	2	0.97	3%
O=c1cc(-c2ccco2)oc2ccc(Cl)cc12	5	/	2.4*	7	1.1	2%
CCCn1c(-c2cccs2)nc2ccccc21	0	/	3.7*	10	1	5%
CCOC(=O)c1c(COc2ccccc2)oc2ccc(O)cc12	0	i	1.1	4	1	1%
CCOc1cc(N2CCOCC2)c(OCC)cc1NC(=O)CN1CCc2ccccc2C1	2	i	1.1	73*	1.1	25%
SMILES	Spn PMK inh	DPM-DC inhibit	Autofluor 339	Spn MK inh	A340 absorber	NADH enzymes
COc1ccccc1N1CCN(CCc2n[nH]c(=S)n2-c2ccccc2)CC1	0	i	1.1	46*	1.1	15%
O=C(NCc1cccnc1)c1cnc2sccn2c1=O	0	/	2.2*	2	1.2	1%
O=C(CSc1nnc2scc(-c3ccccc3)n12)N1CCN(Cc2ccccc2)CC1	12	i	1.1	3	1	2%
CCN(CC)c1ccc(-c2nn3c(-c4n[nH]c5c4CCC5)nnc3s2)cc1	9	i	2.9*	3	1.1	14%
CCN(CC)CCCNc1oc(-c2ccc(OC)c(OC)c2)nc1C#N	16	/	3.9*	13	1.1	15%
CC(C)COC(=O)N1CC(O)CC1C(=O)O (stereo not given)	0	i	1.1	1	1	0%
COC(=O)c1[nH]c2ccccc2c1NC(=O)CN1CCN(Cc2ccc3c(c2)OCO3)CC1	6	i	1.6	13	1	9%
Cc1cc2n(n1)C(c1ccccc1Cl)Nc1ccccc1-2 (stereo not given)	5	i	1.4	0	1	3%
CCOC(=O)C(C)Oc1ccc(=O)n(-c2ccccc2)n1 (stereo not given)	2	i	1.1	3	1.1	2%
O=c1[nH]c2cc3c(cc2cc1CN(CC1CCCO1)S(=O)(=O)c1ccc(Cl)cc1)OCCO3 (stereo not given)	8	i	2.6*	9	1.1	7%
Cc1cc(OCc2nn[nH]n2)c2c(-c3ccccc3)cc(=O)oc2c1	0	i	2*	5	1.1	2%
CCOc1ccc2nc(NCCNC(=O)CC)c(C#N)cc2c1	17	/	3.8*	9	1	13%
CCn1nc(NC(=O)c2ccncc2)c2cc3ccccc3nc21	0	i	1.2	8	1	3%
O=C(Nc1nc(NC(=O)c2ccco2)n(-c2ccccc2)n1)c1ccccc1	1	/	2.4*	0	1.1	1%
Cc1sc(NC(=O)CSc2nnc(COc3ccccc3)n2C)c(C#N)c1C	17	i	2.1*	9	1	5%
Cc1noc(C)c1C(=O)NCCCN1CCCC1=O	0	i	1.1	4	1	1%
CCOc1ccc2[nH]c(=O)c(C(c3nnnn3C3CCCCC3)N3CCN(CC)CC3)cc2c1 (stereo not given)	0	/	3.7*	1	1.1	1%
c1ccc(-c2nc(-c3ccco3)cs2)nc1	17	/	2.1*	9	1.1	13%
O=C(CSc1ncnc2c1oc1ccccc12)NC1CCCCC1	9	i	1	9	1	7%
COC(=O)c1c(C(=O)OC)c2ccncn2c1Cl	17	+	1.7	10	1.1	24%
